A number with no mark means an inactive call.
molecular target: USP14 (UniProt P54578); assay: log2 ratio of Biotin-Ahx-Ub-VS probe labelling (fragment/DMSO); higher = less target engagement (more negative = stronger competition), active = hit call of the paper (q ≤ 0.05, log2 ratio ≤ -1); conditions: compound concentration: 200 uM; treatment time: 3 h
Experimental: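 Competitive ABPP in HEK293T cell lysate. Lysates were treated with each chloroacetamide fragment at 200 µM for 3 h, then with Biotin-Ahx-Ub-VS (0.5 µM, 1 h), NeutrAvidin-enriched and analysed by diaPASEF LC-MS/MS. Protein LFQ was median-normalised; average log2 ratio is fragment/DMSO from an unpaired t-test (n=3 treated, n=44 DMSO). Hits: q ≤ 0.05, log2 ratio ≤ -1, unique peptides ≥ 2.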

Chain of USP14 (P54578 whole entry, the tested form may be a part): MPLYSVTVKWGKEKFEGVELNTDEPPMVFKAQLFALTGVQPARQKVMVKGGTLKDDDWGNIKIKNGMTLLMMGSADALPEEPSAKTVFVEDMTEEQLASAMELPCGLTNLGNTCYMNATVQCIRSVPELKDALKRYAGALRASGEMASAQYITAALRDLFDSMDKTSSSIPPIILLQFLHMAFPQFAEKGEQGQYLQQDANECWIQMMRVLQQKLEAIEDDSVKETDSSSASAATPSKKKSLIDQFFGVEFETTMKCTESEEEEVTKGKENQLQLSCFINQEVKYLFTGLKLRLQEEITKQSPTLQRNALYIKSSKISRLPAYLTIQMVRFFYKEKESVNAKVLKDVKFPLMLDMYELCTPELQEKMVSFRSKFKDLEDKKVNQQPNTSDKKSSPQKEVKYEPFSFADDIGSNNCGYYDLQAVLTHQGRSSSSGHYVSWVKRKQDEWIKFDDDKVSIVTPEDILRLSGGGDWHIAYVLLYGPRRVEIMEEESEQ

Row | SMILES | log2 ratio of Biotin-Ahx-Ub-VS probe labelling
1 | Cc1cccc2nc(CCNC(=O)CCl)cn12.Cl | -0.259
2 | Cc1ccc(C(=O)NCCNC(=O)CCl)cc1 | -0.414
3 | O=C(CCl)N1CCC(OCc2ccccc2F)CC1 | 0.0975
4 | CCC(NC(=O)CCl)c1ccc(Cl)cc1 (stereo not given) | -0.332
5 | NS(=O)(=O)c1ccc(Cl)c(NC(=O)CCl)c1 | -0.356
6 | CC(NC(=O)CCl)c1csc(-c2ccccc2)n1.Cl (stereo not given) | -0.367
7 | O=C(CCl)N1CCOC(CCc2ccccc2)C1 (stereo not given) | -0.562
8 | Cc1cc(C(=O)NC2CCN(C(=O)CCl)CC2)no1 | -0.31
9 | Cc1cccc(N(CCC#N)C(=O)CCl)c1C | 0.0267
10 | O=C(CCl)N1c2ccccc2NC(=O)C12CCCC2 | -0.661
11 | O=C(CCl)N1CCC2(CCC(O)CC2)CC1 | 0.0657
12 | CC(NC(=O)CCl)c1noc(Cc2ccccc2)n1 (stereo not given) | -0.411
13 | O=C(CCl)N1CCC(=C(F)CO)C1 | 0.054
14 | COc1ccc(CN(C)C(=O)CCl)cc1 | -0.544
15 | O=C(CCl)Nc1ccc2c(c1)OC(F)(F)O2 | -0.0555
16 | Cc1cccc(C(CNC(=O)CCl)N2CCOCC2)c1.Cl (stereo not given) | 0.0229
17 | Cl.Cn1c(CNC(=O)CCl)nc2cccnc21 | -0.0826
18 | O=C(CCl)N1CCC(c2nc3ccccc3o2)CC1 | -0.483
19 | CN(C)C(=O)c1ccc(NC(=O)CCl)cc1 | -0.162
20 | O=C(CCl)N1CCC(C(O)c2ccc(F)cc2)CC1 (stereo not given) | -0.0836

Row | SMILES | log2 ratio of Biotin-Ahx-Ub-VS probe labelling
21 | Cn1cc(CN(Cc2ccc(Cl)cc2)C(=O)CCl)cn1 | -1.03 (active)
22 | O=C(CCl)N1CCC(S(=O)(=O)c2ccc(F)cc2)CC1 | -0.0146
23 | COCC1C=CCCN1C(=O)CCl (stereo not given) | -0.0905
24 | CC(=O)C1CCCCN1C(=O)CCl (stereo not given) | -0.101
25 | COc1ccc(C2CCCN2C(=O)CCl)c(OC)c1 (stereo not given) | -0.545
26 | C#Cc1cccc(NC(=O)CCl)c1 | -0.191
27 | CC(NC(=O)CCl)c1cc2n(n1)CCCC2.Cl (stereo not given) | -0.363
28 | Cc1cc(CC(C)NC(=O)CCl)n[nH]1 (stereo not given) | -0.00618
29 | Cl.Cn1cnc2cc(CNC(=O)CCl)ccc21 | -0.222
30 | CS(=O)(=O)N1CCCN(C(=O)CCl)CC1 | 0.105
31 | O=C(CCl)NC1CCCCNC1=O (stereo not given) | -0.476
32 | O=C(CCl)NCCc1ccc(F)cc1 | -0.0749
33 | CC(=O)Nc1ccc(NC(=O)CCl)cc1 | 0.0669
34 | O=C(CCl)NCCC1=CCCCC1 | 0.0195
35 | O=C(CCl)NCCc1ccc2c(c1)OCCO2 | -0.579
36 | Cl.O=C(CCl)NCc1cc2c(nc1O)CCCC2 | -0.12
37 | O=C(CCl)NCc1noc(C2CC2)n1 | -0.284
38 | O=C(CCl)N1CCc2nc[nH]c2C1c1ccc(Cl)cc1 (stereo not given) | -0.69
39 | O=C(CCl)N1CCOC2(CCC2)C1 | 0.0484
40 | O=C(CCl)NCc1ccc2c(c1)OCO2 | 0.052
